Assay outcomes as filed in PubChem.
An excerpt weighted towards active compounds, which were near 3.7% of everything screened.
MITF TRPM1 HTS = MITF TRPM1 promoter activation in melanoma cells. SK-MEL-5 TRPM1-promoter luciferase, 24 h; % of positive control, neutral wells = 0. activation, % at 12.5 µM. hit rate 0.75% among 300,000. AID 588334;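 active means mean activation of at least 80% with every replicate also reaching 80%; inconclusive means mean reaches 80% but some replicate falls short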;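 further: 0% = neutral control wells and 100% = parthenolide positive control wells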
esBAF inh = SWI/SNF esBAF complex inhibition | mouse ES cells, Bmi1-luciferase knock-in reporter, 24 h; 100% = twice the neutral-well signal | reporter increase, % at 12.5 µM | hit rate 2% among 350,000; in the data active means activation above about 40%; inconclusive means no clear call, values can overlap the other calls;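 further: 0% = median of the plate's neutral control wells and 100% = double that signal; a rise in the Bmi1 reporter signal indicates esBAF inhibition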
Ecoli rRNA inh = inhibits bacterial ribosomal RNA function over humanized ribosomes. E. coli WT GFP vs humanized-ribosome RFP mutants, fluorescence, 24 h; active compounds read low; DMSO median 0, no signal -100. hit rate 1.6% among 350,000. GFP signal change (wild-type ribosome), % (test concentration not listed). AID 720706;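 active means significant combined selectivity score with lowered wild-type GFP, culture density cut under 30%, mutant RFP and density less affected; inactive means any of these conditions unmet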
Wnt bcat act = activates Wnt/beta-catenin signaling in a reporter cell assay; activation, % at 9.35 µM; activator, plate reader; AID 743398; hit rate 1.2% among 300,000; in the data active means activation above about 30%, passing the limit was not always enough; inconclusive means no clear call, values can overlap the other calls;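 further: 0% = neutral control wells and 100% = positive control wells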
AF4-AF9 inh = blocks AF4 peptide binding to human AF9. AlphaScreen, biotin-AF4 peptide binding to FLAG-AF9. hit rate 0.47% among 350,000. AID 651704. inhibition, % at 10 µM;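 active means every replicate reaching a set inhibition limit, whatever the replicate mean, cut at about 25% in these data; inconclusive means mean inhibition reaches that limit but some replicates miss it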;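 further: 0% = plate neutral control median and 100% = total signal loss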
Target sequence (P42568 whole entry, looked up): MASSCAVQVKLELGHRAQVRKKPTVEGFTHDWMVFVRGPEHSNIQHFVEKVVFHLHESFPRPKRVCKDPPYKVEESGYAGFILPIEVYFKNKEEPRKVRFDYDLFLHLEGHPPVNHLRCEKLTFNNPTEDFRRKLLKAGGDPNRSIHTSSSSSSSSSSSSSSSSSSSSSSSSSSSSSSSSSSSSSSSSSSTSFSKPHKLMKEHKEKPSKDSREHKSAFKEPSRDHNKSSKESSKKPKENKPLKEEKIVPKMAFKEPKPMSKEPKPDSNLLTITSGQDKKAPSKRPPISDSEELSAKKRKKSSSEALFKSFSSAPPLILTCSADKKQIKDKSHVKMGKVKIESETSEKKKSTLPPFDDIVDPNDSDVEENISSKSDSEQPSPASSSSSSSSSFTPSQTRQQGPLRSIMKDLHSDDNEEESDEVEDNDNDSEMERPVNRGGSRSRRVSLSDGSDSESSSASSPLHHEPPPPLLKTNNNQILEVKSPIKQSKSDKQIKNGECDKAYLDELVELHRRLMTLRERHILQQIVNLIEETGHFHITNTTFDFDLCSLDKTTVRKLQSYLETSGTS
* hit, by the source's call; i = inactive; ? = inconclusive; . = no result shown.

SMILES	MITF TRPM1 HTS	esBAF inh	Ecoli rRNA inh	Wnt bcat act	AF4-AF9 inh
O=C(Cc1cccs1)NCc1cccc(Cl)c1	61	50*	12	8	-1
COc1ccccc1N1CCN(C(=O)CCC(=O)N2CCN(c3ccccc3OC)CC2)CC1	-11	-4	3	-2	2
O=C(Cc1ccc(Cl)cc1)N1CCc2ccccc2C1	.	46*	-28*	?	-2
COc1ccc2c3c(n(C)c2c1)[C@@H](CO)N(C(=O)Nc1ccc(F)cc1)CC31CCN(Cc2cccc(F)c2)CC1	.	.	-13	.	0
COc1ccc(C(=O)NCCc2ccccn2)cc1S(=O)(=O)Nc1ccc(Br)cc1	-6	2	-20*	-1	0
Cc1nn2c(N)c(-c3ccccc3)cnc2c1-c1ccc(Cl)cc1	101*	?	4	17	-4
O=C(CSCc1ccccc1)Nc1cccc(F)c1	95*	.	.	63*	.
CN1c2ccc(-c3ccc(F)cc3)cc2[C@@H]2[C@@H](CCN2C(=O)Cc2ccccn2)[C@@H]1CO	.	5	-1	.	5
NC(=O)c1cccc(-c2noc(-c3ccccc3F)n2)c1	32	-52	19	6	-4
CC(NC(=O)CSc1n[nH]c(N)n1)c1ccccc1 (configuration not stated)	-8	7	2	-1	-2
Cc1ccc(NC(=O)CNCc2cccs2)c(Br)c1	32	?	-27*	6	-4
Cc1ccc(C(=O)Nc2cccnc2)cc1C	.	46*	2	1	1
COC(=O)C1CCN(C(=O)COC(=O)COc2ccc(C#N)cc2)CC1	3	.	0	0	1
CN1CCSc2ccc(C(=O)NCc3ccccc3F)cc21	49	30	-1	6	4
C[C@@H]1CCCCO[C@@H](CN(C)Cc2ccncc2)[C@H](C)CN([C@H](C)CO)C(=O)c2cc(NS(=O)(=O)c3ccc(Cl)cc3)ccc2O1	.	0	-7	.	2
COc1ccc(C)cc1NC(=O)CSCc1ccccc1C	7	-4	-22	-2	1
O=C(NNC(=O)c1ccc(Cl)cc1Cl)c1ccc2ccccc2c1	5	3	2	-2	7
C=CCNC(=S)Nc1ccc2nc(C)oc2c1	-8	2	17	2	0
COc1ccc(N(C)C(=O)c2sc(Cl)nc2C)cc1	.	-2	3	-1	-2
COc1ccc(Cl)cc1NC(=O)CNCc1cccs1	-2	-2	-32*	-2	-2
O=[N+]([O-])c1ccccc1N/N=C\c1ccccc1F	75	63*	15	57*	4
Cc1nc2ccc(-c3nc4ccccc4[nH]3)cc2[nH]1	55	.	-9	?	-1
Cc1ccc(C)c(NC(=S)N2CCC(c3nc4ccccc4s3)CC2)c1	1	-5	-35*	-2	4
CCN(CC)c1nc(OC)nc(-n2nnc(C(C)=O)c2C)n1	8	-3	.	.	.
O=C(Nc1ccc(Cl)cc1)c1ccc2snnc2c1	54	57*	3	-2	0
CS(=O)(=O)c1ccc(Cl)c(NC(=O)CSc2nnc3n2CCCCC3)c1	.	6	-6	-3	-2
Cc1c(/C=C/C(=O)c2ccccc2)cnn1C	.	32	.	.	.
O=C(COc1ccc2ccccc2c1Br)Nc1ccncc1	40	.	-4	4	1
Cc1ccc(-c2csc3nnc(SCC(=O)Nc4nsc(-c5ccccc5)n4)n23)cc1	7	-3	.	.	.
C[C@H](CO)N1C[C@H](C)[C@H](CN(C)C(=O)Nc2ccccc2)Oc2c(NC(=O)c3ccncc3)cccc2C1=O	.	-3	2	.	-2
